D3 ag = D3 dopamine receptor (human) agonism. max activation, %. 410,000 tested, 0.58% active. D3R DiscoveRx beta-arrestin cells, luminescence, 90 min; in the data active means max activation above about 30%; further: 0% is about no effect
Target sequence (P35462 whole entry, looked up): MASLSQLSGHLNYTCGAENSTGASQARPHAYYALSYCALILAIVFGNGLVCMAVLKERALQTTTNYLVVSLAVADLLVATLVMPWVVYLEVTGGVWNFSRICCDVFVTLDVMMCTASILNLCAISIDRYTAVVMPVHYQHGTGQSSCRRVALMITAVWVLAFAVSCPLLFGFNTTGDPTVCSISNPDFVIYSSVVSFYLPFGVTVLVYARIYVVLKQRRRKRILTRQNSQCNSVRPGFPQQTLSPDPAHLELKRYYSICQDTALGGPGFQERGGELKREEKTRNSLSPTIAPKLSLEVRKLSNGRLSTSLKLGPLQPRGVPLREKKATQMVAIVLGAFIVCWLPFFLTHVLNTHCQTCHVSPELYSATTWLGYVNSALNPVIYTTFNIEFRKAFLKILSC
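Agonist-mode cell screen: cells plated at 1500/well and incubated overnight at 37 °C, then exposed to library compounds for 90 min at 37 °C. Detection reagent was added for 30–60 min at room temperature, and luminescence was read.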
KB-V1 MDR tox = KB-V1 MDR subline cytotoxicity. 400,000 tested, 3.4% active. Potency, µM (titrated, usually from 46.1 µM), usual class: cytotoxic. KB-V1 MDR cells viability, CellTiter-Glo, 72 h. AID 1347076; further: potency means the concentration at half of the fitted maximal effect; on the % scale 0 is the no-effect control and ±100 the full control effect; nearly all actives have a fitted effect of over 60% in size
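In this primary screen, KB-V1 cells overexpressing P-gp are incubated with library compounds (lowest to highest concentration) for 72 h at 37 degrees C before a luminescent ATP viability read.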
KB-3-1 cytotox = kills parental KB-3-1 adenocarcinoma cells. KB-3-1 viability, CellTiter-Glo ATP luminescence, 72 h. Potency, µM (titrated, usually from 46.1 µM), usual class: cytotoxic. 400,000 tested, 1.4% active. AID 1347075; further: potency means the concentration at half of the fitted maximal effect; on the % scale 0 is the no-effect control and ±100 the full control effect; nearly all actives have a fitted effect of over 60% in size
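Cytotoxicity in the drug-sensitive parental line KB-3-1 was scored as loss of CellTiter-Glo luminescence following 72 h incubation with compound. Values come from curve fitting of normalized concentration-response data.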
MCF10A rerep = DNA re-replication induction in MCF 10a cells; MCF 10A DNA re-replication, Hoechst nuclear intensity, 48 h; Potency, µM (titrated, usually from 46.1 µM), for the others: top-dose activity, positive = re-replication, actives largely listed as activators; 350,000 tested, 2.9% active; AID 624296; further: potency means the concentration at half of the fitted maximal effect; % of control where 0% means no effect; nearly all actives have a fitted effect of over 50% in size
DRD3 antagonist = blocks the human D3 dopamine receptor. D3R cells, DiscoveRx beta-arrestin luminescence, antagonist mode; hits give low values. max response, negative = inhibition, %. P35462. 360,000 tested, 2.5% active; in the data active means max response below about -50%; inconclusive means no clear call, values can overlap the other calls; further: on the % scale 0 is the no-effect control and ±100 the full control effect
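Cells expressing the human receptor were seeded at 1500 cells/well, incubated overnight at 37 degrees C in 5% CO2, then exposed to library compounds with dopamine controls for 90 minutes at 37 degrees C before luminescent detection.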
SW480 rereplic = inducers of DNA re-replication in SW480 colon cancer cells | SW480 DNA re-replication, Hoechst DNA content imaging, 48 h | Potency, µM (highest dose often 46.1 µM), for the others: at the top dose re-replication activation, actives largely listed as activators | 340,000 tested, 1.8% active | AID 624297; further: potency means the concentration at half of the fitted maximal effect; % of control where 0% means no effect; nearly all actives have a fitted effect of over 55% in size
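Image-based DNA-content assay: after two days of treatment, nuclei were labelled with the DNA dye Hoechst and imaged, and hits were compounds raising the count of nuclei showing high fluorescence intensity.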
* hit, by the source's call; i = inactive; ? = inconclusive; nt = no result shown. An excerpt weighted towards active compounds, which were near 8.9% of everything screened. Unless noted, the call rests on the fitted dose curve; in most records, active means well fitted curve in the direction sought with a large enough effect; inconclusive means small, poorly fitted or top-dose-only effect, or another doubt; inactive means no such curve, though single readings can be large; an effect the other way counts as inactive or inconclusive.

SMILES	D3 ag	KB-V1 MDR tox	KB-3-1 cytotox	MCF10A rerep	DRD3 antagonist	SW480 rereplic
Cc1cn([C@H]2C[C@H](O)[C@@H](CNCc3ccc(CN(C)S(C)(=O)=O)o3)O2)c(=O)[nH]c1=O	3	i	i	nt	8	nt
CCCN(CCC)C(=O)c1ccc2nc(-c3ccc(OC)c(OC)c3)c(-c3ccc(OC)c(OC)c3)nc2c1	2	i	i	9%	4	-4%
COc1ccc([N+](=O)[O-])cc1NCc1ccccc1	1	?	?	3%	-5	1%
CC(=O)Oc1ccccc1N(C(C)=O)S(=O)(=O)c1ccc2ccccc2c1	-14	i	i	-5%	-23	-3%
CN1CCCC(CC2Oc3ccccc3Sc3ccccc32)C1 (centres undefined)	-39	?	?	?	-84*	?
O=C(C[n+]1cccc(Br)c1)c1ccc(I)cc1	nt	i	i	nt	nt	nt
CCOc1c(Br)cc(CNc2ccc3c(c2)OCCO3)cc1OC	-7	4.1µM*	2.1µM*	1.3µM*	-4	5.8µM*
CCOC(=O)c1c(-c2cccs2)csc1NC(=O)CSc1ncn[nH]1	0	21µM*	i	?	50	2%
CCCn1c(=N)c(C(=O)NC(C)c2ccccc2)cc2c(=O)n3ccccc3nc21 (centres undefined)	1	nt	nt	nt	nt	nt
CCn1c(SCC(=O)OCc2ccccc2)nnc1-c1ccco1	-2	i	i	-1%	-9	-13%
COc1ccc(-n2c(C)cc(C(=O)COC(=O)Cn3cnc4ccccc43)c2C)cc1	2	i	?	9%	-14	38%
Cc1occc1C(=O)N1CCCC(N2CCN(c3cccc(C(F)(F)F)c3)CC2)C1 (centres undefined)	-10	?	i	?	-5	-38%
CN(C)C(=O)c1ccc2c(c1)N(CC(=O)NCc1ccc(F)cc1)C(=O)C1CCCCN21 (centres undefined)	8	i	i	nt	nt	nt
COCCN1C(=O)N[C@@H](c2cccs2)C(C(C)=O)=C1C	35*	i	i	-5%	-17	-12%
COc1cc(CNCCc2ccccc2)cc(Cl)c1OCc1ccccc1	-18	18µM*	?	23µM*	4	?
Cc1cc(Nc2ccc3c(c2)OCCO3)c2cccc(C)c2n1	-1	23µM*	?	19%	-21	-8%
CC1=CC2C(C(O)CC3(C)C2CC(C)C32OCOC23COCO3)C2(C)C/C(=C\O)C(=O)C=C12 (centres undefined)	-1	?	?	4.6µM*	?	15µM*
Cc1ccc(-c2nnc(Nc3ccc(O)cc3)c3ccccc23)cc1S(=O)(=O)NC(C)(C)CO	-8	i	i	nt	nt	nt
C[N+]1(CC(=O)c2ccc(I)cc2)CCCc2ccccc21 (centres undefined)	nt	i	?	nt	nt	nt
COc1ccc(-c2cc(NC=O)c3ncc(-c4cccc(OC)c4)n3c2)cc1	-4	7.3µM*	6.5µM*	nt	0	nt
COC(=O)c1c(-c2ccc(OC)cc2)sc2ccc(OC)cc12	58*	i	i	86%	78	-4%
Cc1cc(C)c(Cn2c3ccccc3c3cnn(CC(=O)NCCCc4ccccc4)c(=O)c32)c(C)c1	-9	i	i	nt	nt	nt
O=C(c1noc2c1CCCCC2)N1CCN(c2cccc(C(F)(F)F)c2)CC1	52*	nt	nt	nt	nt	nt
CC(=O)O[C@@]12CO[C@@H]1C[C@H](O)[C@@]1(C)C(=O)[C@H](O)C3=C(C)[C@@H](OC(=O)[C@H](O)[C@@H](NC(=O)OC(C)(C)C)c4ccccc4)C[C@@](O)([C@@H](OC(=O)c4ccccc4)[C@H]21)C3(C)C	-3	?	?	nt	nt	nt
COc1ccccc1NC(=O)Cc1csc(NC(=S)Nc2ccccc2)n1	12	9.2µM*	?	?	-17	2.6µM*
SMILES	D3 ag	KB-V1 MDR tox	KB-3-1 cytotox	MCF10A rerep	DRD3 antagonist	SW480 rereplic
O=C(Cn1nnc(-c2ccccc2-n2cnnn2)n1)c1ccccc1	-5	i	i	18µM*	6	-20%
CCCCNCc1cc(Cl)c(OCCC)c(OCC)c1	-25	16µM*	i	6%	?	?
COc1ccc(N(Cc2cccs2)C(=O)c2ccc(Br)o2)cc1	-10	i	i	nt	nt	nt
COc1ccc(Cl)cc1C=CC=NNS(=O)(=O)c1ccc(C)cc1	-24	?	i	?	-88*	-2%
O=C(COc1ccc(Cl)cc1)OCC(=O)N1CCOCC1	6	i	i	?	3	8%
COc1cccc(N(C(=O)CCl)C(C(=O)NCCc2ccccc2)c2cccs2)c1 (centres undefined)	2	?	?	16µM*	5	?
COc1cccc(-n2c(=O)c3sc4ccccc4c3n(CC(=O)NC3CCCCC3)c2=O)c1	-9	i	i	nt	nt	nt
Cc1ccc(-c2cc(-c3ccccc3)nc(Cl)n2)cc1	-8	i	i	-6%	-8	?
COc1ccc(CC(=O)Nc2ccc(-c3nc4ccccc4s3)cc2Cl)cc1OC	-19	i	i	nt	nt	nt
Cc1c(C(=O)Nc2nc(-c3ccccn3)cs2)oc2ccccc12	-5	i	?	23µM*	-13	17%
O=C(N/N=C/C=C/c1ccccc1)c1cc2c(ccc3ccccc32)o1	16	?	?	?	?	12µM*
CN(c1cccc(NC(=O)CN(c2ccc(C34CC5CC(CC(C5)C3)C4)cc2)S(C)(=O)=O)c1)S(C)(=O)=O	1	18µM*	?	5%	7	-4%
Cc1cccc(-c2cc(C(=O)O)c3c(-c4ccc(F)cc4)[nH]nc3n2)c1	-10	i	i	nt	nt	nt
CCn1c(Sc2ccc([N+](=O)[O-])cn2)nnc1-c1ccco1	-4	?	21µM*	6.5µM*	-7	8%
O=C(COc1ccc(Br)cc1)N1CCCCCC1	-17	i	i	79%	-59*	16%
CCOC(=O)C(C)Sc1nc(-c2ccccn2)ncc1OC (centres undefined)	-8	?	i	20%	-6	0%
O=C(CNC(=O)c1cccnc1)c1ccc(F)cc1	nt	i	i	nt	nt	nt
CC(=O)N1N=C(c2ccc(C(C)(C)C)cc2)OC1(C)C	-3	i	i	?	1	?
CN(CC(=O)Nc1cccc(F)c1)CC(=O)Nc1cccc(S(=O)(=O)N2CCCCCC2)c1	-5	18µM*	?	16%	2	-9%
COc1ccc(OC)c(/C=C/c2ccnc3ccccc23)c1	0	5.2µM*	?	5.2µM*	-14	12µM*
CCN1CCN(S(=O)(=O)c2ccc(Cl)c(C(=O)NC3CC3)c2)CC1	4	i	i	-1%	12	-5%
